# Test results taken from PubChem BioAssay (NCI).
# Several values for one entry are separate records, joined by “and”; a condition that tells them apart may be missing. Identical values can stand only once. This is part of a sample that, as a whole, favours compounds with a hit. Of some 83,000 tested, about 20% had one in any assay.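 48-hour exposure, single concentration, 96-well plates; percent growth endpoint where 0 means no net growth. Active: below 10.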 A number with no mark means an inactive call. Activity calls are given as the source filed them.
# Columns and labels:
# Assay in all cases: NCI-60 one-dose screen, 48 h (100 = growth as untreated, 0 = no growth, -100 = all killed)
# Settings in all cases: 10 µM unless noted
# SK-MEL-2 melanoma = test system: SK-MEL-2 melanoma
# EKVX NSCLC = test system: EKVX NSCLC
# SN12C renal = test system: SN12C renal
# UO-31 renal = test system: UO-31 renal
# TK-10 renal = test system: TK-10 renal
# ACHN renal = test system: ACHN renal
# CAKI-1 renal = test system: CAKI-1 renal
# CCRF-CEM leukemia = test system: CCRF-CEM leukemia
# MOLT-4 leukemia = test system: MOLT-4 leukemia
# SR leukemia = test system: SR leukemia
# RPMI-8226 leukemia = test system: RPMI-8226 leukemia
# OVCAR-8 ovarian = test system: OVCAR-8 ovarian
# OVCAR-5 ovarian = test system: OVCAR-5 ovarian
# OVCAR-4 ovarian = test system: OVCAR-4 ovarian
# SK-OV-3 ovarian = test system: SK-OV-3 ovarian
# IGROV1 ovarian = test system: IGROV1 ovarian
# OVCAR-3 ovarian = test system: OVCAR-3 ovarian
# HS 578T breast = test system: HS 578T breast
# NCI/ADR-RES ovarian = test system: NCI/ADR-RES ovarian
# A498 renal = test system: A498 renal
Compound,growth (SK-MEL-2 melanoma),growth (EKVX NSCLC),growth (SN12C renal),growth (UO-31 renal),growth (TK-10 renal),growth (ACHN renal),growth (CAKI-1 renal),growth (CCRF-CEM leukemia),growth (MOLT-4 leukemia),growth (SR leukemia),growth (RPMI-8226 leukemia),growth (OVCAR-8 ovarian),growth (OVCAR-5 ovarian),growth (OVCAR-4 ovarian),growth (SK-OV-3 ovarian),growth (IGROV1 ovarian),growth (OVCAR-3 ovarian),growth (HS 578T breast),growth (NCI/ADR-RES ovarian),growth (A498 renal)
Clc1ccc(CNc2ccc3nc(CCC4CCCCC4)[nH]c3c2)cc1,85.6%,75.6%,59.1%,29.9%,83.6%,76.6%,50.4%,41.4%,39.1%,26.2%,-6.18% (active),65.3%,53%,32.3%,78.9%,45.9%,69.6%,78.8%,54.7%,–
C=C(CN1CC=CCC1)[C@@H]1CC[C@]2(COC(C)=O)CC[C@]3(C)[C@H](CC[C@@H]4[C@@]5(C)CC[C@H](O)C(C)(C)[C@@H]5CC[C@]43C)[C@@H]12,104%,109%,97.8%,89.4%,113%,99.8%,107%,85.4%,92.4%,90.4%,84.2%,96.1%,132%,92.2%,115%,112%,100%,103%,98.3%,–
CCCO/N=C/c1ccccn1,116% and 94.7%,108% and 96.8%,94.1% and 108%,89.5% and 93%,112% and 89.3%,104% and 100%,109%,80.9% and 105%,124% and 102%,93.4%,101%,103% and 107%,106% and 100%,97.4%,101% and 89.7%,107% and 101%,105% and 113%,102% and 104%,101% and 99.5%,–
Cc1ccc(/C=C(\C#N)c2cc3ccccc3[nH]2)cc1,48.8%,74.7%,50.3%,69.8%,82.6%,85.6%,45.6%,46%,30.6%,16.2%,60.2%,63%,65.2%,71.6%,67.1%,55.3%,29.7%,61.9%,16.1%,–
Cn1ccnc1CN1CCSC(C(=O)Nc2ccccc2)C1 (configuration not stated),102%,106%,91.4%,89.2%,101%,93.2%,89.2%,80.9%,94.3%,96.8%,88.5%,95.5%,83.1%,90.7%,98.7%,94.5%,102%,95.9%,92.7%,–
CCN(CC)CCCN1C(=O)c2c(c(C)c3c(oc4cc(OC)ccc43)c2C)C1=O,112%,99.3%,89.1%,67.4%,112%,63.1%,93.2%,–,93.9%,-4.78% (active),91.6%,17%,85%,111%,129%,86.6%,110%,108%,96%,97.7%
CCC(=C(c1ccc(OCCCN(C)C)cc1)c1ccc(OCCCN(C)C)cc1)c1ccc(Cl)cc1,-72.1% (active),-86.8% (active),-94.1% (active),-93.6% (active),-85.2% (active),-95.8% (active),-96.1% (active),-67.9% (active),-61.9% (active),-48.2% (active),-55.4% (active),-76.3% (active),-89.3% (active),-85.8% (active),-88.2% (active),-84.9% (active),-84.6% (active),-77.4% (active),-84.9% (active),–
O=C1/C(=C/c2cn(-c3ccccc3)nc2-c2ccccc2)SC(=S)N1c1ccccc1,110%,99%,90.7%,82.3%,106%,95.5%,87.2%,101%,109%,108%,107%,104%,106%,103%,111%,94.5%,109%,101%,103%,–
Nc1ncnc2c1C(c1ccc([N+](=O)[O-])cc1)c1sc3c(F)cccc3c1O2 (configuration not stated),107%,98.4%,97.1%,68.4%,129%,89.8%,74.9%,–,93.4%,94.3%,–,102%,85.9%,99.8%,109%,85.6%,110%,89.2%,101%,97.8%
S=c1nc(CS)[nH]c2ccccc12,101%,84%,95.4%,71.8%,161%,93.5%,77.1%,–,102%,101%,102%,90.9%,102%,94.3%,–,85.7%,106%,94.1%,101%,53.2%
COc1ccc(/C(C)=C(\c2ccc(OCCN3CCOCC3)cc2)c2ccc(OC(=O)C3CCCCC3)cc2)cc1,104%,107%,113%,101%,104%,98%,101%,–,117%,112%,97.9%,105%,98.4%,111%,101%,102%,97.5%,110%,102%,110%
CC(Sc1ccccc1)C(=O)O (configuration not stated),116%,94.2%,103%,94.9%,102%,104%,76.5%,–,141%,153%,–,99.5%,106%,102%,97.3%,81.4%,106%,115%,111%,88.7%
CCCc1cc(C(N)=S)ccn1,103%,99.1%,105%,76.4%,100%,102%,96.1%,113%,105%,104%,120%,99.3%,105%,110%,100%,105%,115%,125%,87.8%,–
BrC1=C(Br)C(Br)(Br)C(Br)=C1Br,95.3%,109%,86.2%,79.3%,97.8%,88.5%,87.3%,17.5%,17.1%,9.34% (active),20.8%,62.8%,97.2%,104%,108%,98.3%,104%,118%,75.2%,–
O=C(NCc1cccnc1)/C(=C\c1ccc(Br)cc1)S(=O)(=O)c1ccccc1,-44% (active),11.1%,-30.2% (active),10.7%,-59.4% (active),-15.3% (active),-2.88% (active),–,64.1%,55.9%,26.7%,3.01% (active),-41.3% (active),0.235% (active),10.2%,-11.3% (active),-96.7% (active),14.9%,2.59% (active),-20.4% (active)
